The list is not random: actives were taken first. Their share in the collection is about 27%.
sEH act: soluble epoxide hydrolase activators, primary screen, biochemical, human sEH; purified human sEH enzymatic activity, activator screen; activation, % at 2 µM; Bifunctional epoxide hydrolase 2 (Homo sapiens), P34913; AID 717, 2007; actives 0.04% (n = 91,000); in the data active means activation above about 37%
CYP2C9 inhib: blockers of cytochrome P450 2C9 activity – biochemical, luminescence, ADME assay, primary screen; CYP2C9 Supersomes, luciferin-H conversion; P11712; AID 777, 2007; inhibition, % at 5 µM; actives 20% (n = 96,000);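 active means blocking of liver enzyme CYP2C9 beyond about 50% at 5 µM, limit read from the data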
sEH inhibitor: soluble epoxide hydrolase inhibitors, primary screen, biochemical, human sEH; Bifunctional epoxide hydrolase 2 (Homo sapiens), P34913; recombinant human sEH enzymatic activity assay; inhibition, % at 2 µM; actives 0.34% (n = 91,000); AID 707, 2007; in the data active means inhibition above about 80%
CYP2C9 act: human CYP2C9 activators, primary screen, biochemical, luminescence. activation factor at 5 µM. recombinant CYP2C9, luciferin-H conversion; hits give high values; factor 1 = untreated enzyme, 0 = blocked. actives 1.4% (n = 96,000). Cytochrome P450 2C9 (Homo sapiens), P11712;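 active means activation factor of 2 or more for CYP2C9 at a 5 µM dose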;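 further: 0 = sulfaphenazole-blocked wells and 1 = vehicle-only wells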
CYP2C19 act: human CYP2C19 activators, primary screen, biochemical, luminescence. Cytochrome P450 2C19 (Homo sapiens), P33261. recombinant CYP2C19, luciferin-H EGE luminescence; hits give high values; 0 = fully inhibited enzyme, 1 = untreated enzyme. activation factor at 5 µM. 96,000 tested, under 10 active;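 active means activation factor of at least 2 at 5 µM in the primary screen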;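 further: 0 = wells with 2.5 mM tranylcypromine and 1 = vehicle-only wells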
CYP2C19 inhib: blockers of cytochrome P450 2C19 activity – biochemical, luminescence, ADME assay, primary screen; P33261; CYP2C19 Supersomes, luciferin-H EGE luminescence, 30 min; inhibition, % at 5 µM; actives 21% (n = 96,000); AID 778, 2007;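 active means CYP2C19 inhibition above a set limit at 5 µM in the primary screen, cut at about 50% in these data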;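 further: plate controls were negative control wells for no effect and 2.5 mM tranylcypromine positive control for full effect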
Starred values were filed as active, the others as inactive; · = no result given.

SMILES | sEH act | CYP2C9 inhib | sEH inhibitor | CYP2C9 act | CYP2C19 act | CYP2C19 inhib
Cc1c2cnn(CC(=O)N3CCC4(CC3)OCCO4)c(=O)c2c(C)n1Cc1ccccc1F | · | 42 | · | 0.6 | 0.8 | 24
CCc1sc(C(=O)N2CCC3(CC2)OCCO3)cc1Br | · | -65 | · | 1.7 | 0 | 96*
Cc1cc(Cl)ccc1OCC(=O)N1CCN(C)CC1 | -10 | -5 | 12 | 1.1 | 0.7 | 28
CCOC(=O)c1c(-n2c(C)cc(C=C3C(=O)NC(=S)NC3=O)c2C)sc2c1CCCC2 | 5 | 67* | -6 | 0.3 | 0.7 | 28
CN(C)CC#CCC(O)(c1ccccc1)C1CCCC1 (stereo not given) | 0 | 20 | -3 | 0.8 | 0.5 | 55*
O=C(c1cc(=O)[nH]c2ccc(Br)cc12)N1CCC2(CC1)OCCO2 | 5 | 7 | -8 | 0.9 | 0.9 | 10
COc1ccc(C2C(C(=O)N3CCC4(CC3)OCCO4)CC(=O)N2c2ccc(OC)cc2)cc1 (stereo not given) | · | 48 | · | 0.5 | 0.4 | 61*
Cc1ccc2c(c1)CC1(CN2C)C(=O)NC(=O)N(CCC2=CCCCC2)C1=O (stereo not given) | 6 | 44 | -6 | 0.6 | 0.7 | 29
COC(=O)CC1=C(C(=O)OC)C2(C(=O)N(C)c3ccccc32)C(C#N)=C(N)O1 (stereo not given) | · | -10 | · | 1.1 | 1.1 | -10
C=CCN1C(=O)C2(C(C(=O)OCC)=C(N)Oc3ccccc32)c2c1c1ccccc1oc2=O (stereo not given) | -6 | 53* | 6 | 0.5 | 0.8 | 21
Fc1ccccc1CCNCc1cccc(Cl)c1Cl | -8 | 29 | 6 | 0.7 | 0.1 | 86*
CN(C)CCN=Cc1c(O)n(-c2cccc3ccccc23)c(=O)[nH]c1=O | -8 | 1 | 10 | 1 | 1 | 1
CC(=NCCN1CCOCC1)c1c(O)n(Cc2ccccc2)c(=O)[nH]c1=O | 9 | -4 | -10 | 1 | 1.1 | -10
CCC(=NCCOc1ccc(Cl)cc1)c1c(O)n(C)c(=O)n(C)c1=O | -10 | 18 | 10 | 0.8 | 0.8 | 15
c1cc2n(c1)-c1c(ccc3c1OCO3)CNC2c1ccc2c(c1)OCO2 (stereo not given) | 10 | 77* | -9 | 0.2 | 0 | 99*
Cc1cc(NC(=O)COC(=O)c2c(C)nn(Cc3ccccc3Cl)c2Cl)no1 | -4 | -1 | 3 | 1 | 0.9 | 14
Oc1ccc(/C=N/NP(=S)(c2ccccc2)c2ccccc2)c(O)c1O | -10 | 96* | 9 | 0 | 0.2 | 83*
CCCCn1c(N)c(C(=O)NCc2cccs2)c2nc3ccccc3nc21 | 9 | 28 | -10 | 0.7 | 0.9 | 14
CC1=C(C(=O)N2CCC3(CC2)OCCO3)C2(CCC(C)CC2)OC1=O (stereo not given) | -2 | 45 | 0 | 0.6 | 0.1 | 93*
CCN(CC)CCCC(C)N=C(c1ccccc1)c1c(O)n(C)c(=O)n(C)c1=O (stereo not given) | -2 | 14 | 3 | 0.9 | 1.2 | -18
CC(C)n1cc(C(=O)N(CC(=O)NC(C)(C)C)Cc2ccccc2)cn1 | -2 | · | 7 | · | · | ·
CCCCc1ccc2[nH]cc(CCN)c2c1 | 8 | 63* | -9 | 0.4 | 0.7 | 34
